Experimental data as given in PubChem BioAssay (Tox21).
“And” between values parts separate entries of the source, which are not always exact repeats. Equal entries are not always repeated. Inconclusive results are not listed. A call without a number means that no potency is given here. More than one record can exist for a structure, and the calls need not agree. The source made the active and inactive calls. The call rests on the fitted dose curve; in most records, active means well fitted cell-killing curve with a large enough effect in the repeat runs (not every such curve was filed as active); inconclusive means weak or mixed curves, or effect the other way; inactive means no such curve, though single readings can be large or run the other way.

assay: qHTS assay to identify small molecule antagonists of the farnesoid-X-receptor (FXR) signaling pathway - cell viability counter screen (AID 743221); conditions: FXR-bla HEK293T viability, CellTiter-Glo luminescence, 16 h; series mostly up to 62.6 µM; activity change, negative = cytotoxicity: at the top concentration; further: nearly all actives have a fitted effect of over 50% in size
Description: National Center for Advancing Translational Sciences [NCATS]
NIH Chemical Genomics Center [NCGC]
U.S. Environmental Protection Agency [EPA]
National Institutes of Environmental Health Sciences [NIEHS]
National Toxicology Program [NTP]
U.S. Food and Drug Administration [FDA]
The farnesoid-X-receptor (FXR), a nuclear hormone receptor, is highly expressed in liver, intestine, kidney and adrenal cortex. Natural ligands of FXR are the bile acids (Cholic acid, Chenodeoxy cholic acid etc). FXR is an important regulator of diverse metabolic pathways, including the bile acid homeostasis, lipid and glucose metabolisms. FXR regulates the expression of target genes by binding either as a monomer or as a heterodimer with the retinoid X receptor (RXR). Numerous studies have reported that FXR exerts protective function during cholestasis, diabetes, liver regeneration, and cancer. To identify compounds that inhibit FXR signaling, GeneBLAzer FXR-UAS-bla HEK 293T cell line (Invitrogen, Carlsbad, CA) containing a beta-lactamase reporter gene under the control of a UAS response element was used to screen the Tox21 10K compound library. The cytotoxicity of the Tox21 compound library against the FXR-bla cell line was tested in parallel by measuring the cell viability using CellTiter-Glo assay in the same wells.
Tox21 Assay Protocol Summary:
FXR-bla cells were dispensed at 5000 cells/5uL/well in 1536-well black wall/clear bottom plates using a Multidrop Combi (Thermo Fisher Scientific, Waltham, MA) dispenser. After the assay plates were incubated at 37 C and 5% CO2 for 5 h, 23 nL of compounds dissolved in DMSO, positive controls or DMSO only was transferred to the assay plate by a Pintool station (Kalypsys, San Diego, CA), followed by addition of 1 uL Chenodeoxycholic acid (50 uM, final concentration in the wells). The assay plates were incubated at 37C for 16 h. After 1 uL of LiveBLAzerTM B/G FRET substrate was added using a Bioraptr Flying Reagent Dispenser (FRD) workstation (Beckman Coulter, Indianapolis, IN), the plates were incubated at room temperature for 2 h, and fluorescence intensity was measured by an Envision plate reader (PerkinElmer, Shelton, CT). For cell viability readout that measures cytotoxicity, 4uL/well of CellTiter-Glo reagent was added into the assay plates using a Bioraptr FRD. After 30 min incubation at room temperature, the luminescence intensity in the plates was measured using a ViewLux plate reader (PerkinElmer).
Potency means the concentration at half of the fitted maximal effect.

Row | SMILES | Potency | activity change, negative = cytotoxicity
1 | CCCCCCCCCCCCN | inactive and 49 µM (active) | –
2 | COC(=O)c1ccc(C(=O)OC)cc1 | inactive | –
3 | Cc1cc(O)c2c(c1)C(=O)c1cc(O)cc(O)c1C2=O | – | 25.8% (inactive)
4 | CS(=O)(=O)Nc1ccc([N+](=O)[O-])cc1Oc1ccccc1 | inactive | –
5 | CC(C)n1c(/C=C/[C@@H](O)C[C@@H](O)CC(=O)O)c(-c2ccc(F)cc2)c2ccccc21 | – | -20% (inactive)
6 | CC1CC(OC(=O)c2ccccc2O)CC(C)(C)C1 (stereo not given) | inactive | –
7 | O=[N+]([O-])C(CO)(CO)CO | inactive | –
8 | CC1(C)O[C@@H]2C[C@H]3[C@@H]4C[C@H](F)C5=CC(=O)CC[C@]5(C)[C@H]4[C@@H](O)C[C@]3(C)[C@]2(C(=O)CO)O1 | inactive | –
9 | CC#C[C@]1(O)CC[C@H]2[C@@H]3CCC4=CC(=O)CCC4=C3[C@@H](c3ccc(N(C)C)cc3)C[C@@]21C | inactive | –
10 | CCC(C)C=O (stereo not given) | – | -0.2% (inactive)
11 | NS(=O)(=O)c1cc2c(cc1Cl)NC=NS2(=O)=O | inactive | –
12 | ClC1=C(Cl)C(Cl)(Cl)C(Cl)=C1Cl | inactive | –
13 | COCC(C)O (stereo not given) | inactive | –
14 | NCCc1ccc(O)c(O)c1 | inactive | –
15 | Clc1cc(Cl)c(Cl)cc1Cl | inactive | –
16 | CN(C)c1cccc(O)c1 | inactive | –
17 | CC(C)(CO)COC(=O)C(C)(C)CO | inactive | –
18 | O=C1O[C@H](CO)[C@@H](O)[C@H](O)[C@H]1O | inactive | –
19 | Cc1ccc(C(=O)O)o1 | inactive | –
20 | C=CC(=O)OCCCCCCCC(C)C | inactive | –

Row | SMILES | Potency | activity change, negative = cytotoxicity
21 | NCCNCCNCCNCCN | inactive | –
22 | CCc1ccc(O)cc1 | inactive | –
23 | Cc1cc(Cc2ccc(N)c(C)c2)ccc1N | inactive | –
24 | Oc1ccc2ccccc2c1N=Nc1ccccc1 | inactive | –
25 | CCc1ccccc1O | inactive | –
26 | CC1=C(/C=C/C(C)=C/C=C/C(C)=C/CO)C(C)(C)CCC1 | inactive | –
27 | CS(=O)(=O)c1ccc([C@@H](O)[C@@H](CO)NC(=O)C(Cl)Cl)cc1 | inactive | –
28 | CN(CCOc1ccc(CC2SC(=O)NC2=O)cc1)c1ccccn1 (stereo not given) | inactive | –
29 | NC(=O)NNc1ccccc1 | inactive | –
30 | O=C1CCCCC1 | – | -2.16% (inactive)
31 | CCCCC/C=C\C/C=C\CCCCCCCC(=O)OC | inactive | –
32 | Oc1c(Cl)cc(Cl)c(Cl)c1Cl | inactive | –
33 | COC(=O)c1ccccc1O | inactive | –
34 | C/C=C(C)/C=C/C=C(C)C | inactive | –
35 | CCCCCCCCCCC=CC1CC(=O)OC1=O (stereo not given) | inactive | –
36 | C=C1CC[C@H](O)CC1=C/C=C1\CCC[C@]2(C)[C@@H]([C@H](C)/C=C/[C@H](C)C(C)C)CC[C@@H]12 | – | -14.7% (inactive)
37 | CCOC(=O)C1OC1c1ccccc1 (stereo not given) | inactive | –
38 | Nc1cc(-c2ccncc2)c[nH]c1=O | inactive | –
39 | C=C(C)C(=O)OCCCCCCCCCCCC | inactive | –
40 | O=c1c(-c2ccc(O)cc2)coc2cc(O)ccc12 | – | -2.67% (inactive)
